Molecular target: Torsin-1A-interacting protein 2 (Homo sapiens) (UniProt Q8NFQ8)
Assay: LULL1 binders on small-molecule microarray, primary screen, cell lysate, human LULL1 lysate, 635/667 nm fluorescence (AID 1092);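 note: probe is lysate of COS7 cells overexpressing human LULL1; score merges per-feature 667 nm fluorescence with signal-to-noise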
Settings: hLULL1 lysate binding, 635 nm fluorescence, higher = more signal

Torsin-1A-interacting protein 2 (Homo sapiens), sequence (Q8NFQ8 whole entry, looked up): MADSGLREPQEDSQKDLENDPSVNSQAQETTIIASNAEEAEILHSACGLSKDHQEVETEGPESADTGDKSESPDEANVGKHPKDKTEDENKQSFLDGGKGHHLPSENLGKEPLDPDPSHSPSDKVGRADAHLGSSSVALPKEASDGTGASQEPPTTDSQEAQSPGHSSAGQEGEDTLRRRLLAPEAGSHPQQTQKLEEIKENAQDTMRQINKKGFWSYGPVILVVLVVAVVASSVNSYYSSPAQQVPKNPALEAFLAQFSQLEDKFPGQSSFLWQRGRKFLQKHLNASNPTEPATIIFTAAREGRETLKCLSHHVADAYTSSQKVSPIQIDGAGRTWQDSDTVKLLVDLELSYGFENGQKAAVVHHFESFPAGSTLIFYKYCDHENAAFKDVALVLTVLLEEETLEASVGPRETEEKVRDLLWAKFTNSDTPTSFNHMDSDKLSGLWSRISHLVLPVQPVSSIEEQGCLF

| Compound | composite z-score |
| --- | --- |
| COc1cc2c(cc1O)C(c1ccc(CN3CCCC3)cc1)N(Cc1cc3c(cc1Br)OCO3)CC2 (stereo unspecified) | 0.502 |
| CCCC[C@@H]1C[C@H]1[C@@H](NC(=O)c1cccs1)c1ccccc1C(F)(F)F | 3.12 |
| CCOC(=O)C1=C[C@@H](c2ccccc2)N(S(=O)(=O)c2ccc(C)cc2)[C@H]1c1ccc(OC)cc1 | 2.71 |
| C=CCC(OC(C)=O)[C@@H]1[C@@H](N(Cc2ccc(-c3cccc(C(F)(F)F)c3)o2)C(=O)Cc2ccc(OC)cc2)c2cc(OCCCO)ccc2N1C(=O)c1ccc(-c2ccccc2)cc1 (stereo partly specified) | 0.442 |
| C=CC[C@@H](OC(=O)Nc1ccc(SC)cc1)c1ccc(O)c(F)c1 | 0.724 |
| CCCCC=C[C@@H](NC(=O)OCc1ccccc1Cl)c1ccccc1 | 2.9 |
| C=CCC(OC(C)=O)[C@@H]1[C@@H](N(Cc2cccc3ccccc23)C(=O)Cc2ccc(OC)cc2)c2cc(OCCCO)ccc2N1C(=O)c1ccc(-c2ccccc2)cc1 (stereo partly specified) | 1.1 |
| CCCC=C(CCC)[C@@H](NP(=O)(c1ccccc1)c1ccccc1)c1ccc(-c2ccccc2)cc1 | 3.11 |
| COCCCNC(=O)[C@@]1(CCC(=O)OC(C)(C)C)N=C(c2ccc(OCCCO)cc2)O[C@H]1c1ccccc1N=[N+]=[N-] | 3.13 |
| O=C(Cc1ccccc1)[C@H]1C2C=CCCC(c3ccccc3)=C2CN1Cc1ccccc1 (stereo partly specified) | -0.862 |
| COC(=O)[C@@]1(Cc2ccc(F)cc2)[C@H]2c3cc(C(=O)N4CCCC4)n(Cc4ccc(C)c(F)c4F)c3C[C@H]2CN1C(=O)c1ccccc1 | 0.919 |
| COc1ccc(C#Cc2ccc3c(c2)[C@]2(C(=O)N3)[C@H](C(=O)O)[C@H]3C(=O)O[C@H](c4ccccc4)[C@H](c4ccccc4)N3[C@@H]2c2ccc(O)cc2)cc1 | 1.98 |
| CCC#CCN(Cc1ccccc1Br)[C@H](/C=C/C1CC1)[C@@H](O)Cc1ccccc1 | -0.783 |
| COC(=O)[C@@]1(Cc2ccccc2)[C@H]2c3cc(C(=O)N(C)C)n(Cc4ccc(C)o4)c3C[C@H]2CN1C(=O)c1ccccc1 | 2.93 |
| CC(C)NC(=O)[C@@]1(C)c2ccccc2C(=O)N(Cc2ccc(OC(F)(F)F)cc2)[C@H]1c1ccc(CO)cc1 | 2.32 |
| COc1ccc([Si](C)(C)[C@@H]2[C@@H](CC(=O)N3CCC[C@H]3CO)O[C@]3(C(=O)N(Cc4cccc(N5C(=O)COc6ccccc65)c4)c4ccccc43)[C@H]2C)cc1 | 1.77 |

| Compound | composite z-score |
| --- | --- |
| CCCC[C@@H](O)C1=C(COC)C[C@H]2C(=O)N(C)C(=O)[C@H]2[C@H]1CO | -0.419 |
| COc1ccc([Si](C)(C)[C@@H]2[C@@H](CC(=O)N(CCO)Cc3ccccc3)O[C@]3(C(=O)N(Cc4cccc(N5CCCCC5=O)c4)c4ccccc43)[C@H]2C)cc1 | 2.38 |
| COc1ccc(CCNC(=O)[C@@]2(Sc3ccc(C)cc3)CC(=O)N(Cc3ccccc3C(F)(F)F)[C@@H]2c2ccc(CO)cc2I)cc1 | 1.97 |
| [N-]=[N+]=Nc1ccccc1[C@@H]1OC(c2ccc(OCCCO)cc2)=N[C@]1(Cc1ccccc1)C(=O)N1CCCCC1 | 3.27 |
| Cc1ccc(S[C@]2(C(=O)NCc3ccccc3)CC(=O)N(C3CCCCC3)[C@@H]2c2ccc(CO)cc2I)cc1 | 2.72 |
| COc1ccc([Si](C)(C)[C@H]2[C@H](CC(=O)N(CCO)Cc3ccccc3)O[C@@]3(C(=O)N(C)c4c(Br)cc(C)cc43)[C@@H]2C)cc1 | 1.25 |
| [N-]=[N+]=Nc1ccccc1[C@@H]1OC(c2ccc(OCCCO)cc2)=N[C@]1(Cc1ccccc1)C(=O)O | 2.43 |
| CCCC1(C(=O)OC)C=C2C(=C(C)C(=O)C2C)CN1 (stereo unspecified) | 0.941 |
| COCC(=C=CC[C@H](O)c1ccccc1OCCO)C[C@H](O)c1ccccn1 | 3.35 |
| Oc1ccc2cc[n+](Cc3cc4c(cc3Br)OCO4)cc2c1 | -0.252 |
| CC(C)[Si]1(C(C)C)OCc2cc(C3CC3)nc(-c3ccc(Oc4ccccc4)cc3)c21 | -0.229 |
| [N-]=[N+]=Nc1ccccc1C[C@]1(C(=O)N2CCOCC2)COC(c2ccc(OCCCO)cc2)=N1 | 3.51 |
| [N-]=[N+]=Nc1ccccc1C[C@@]1(C(=O)NCCN2CCOCC2)N=C(c2ccc(OCCCO)cc2)O[C@@H]1c1ccccc1N=[N+]=[N-] | 3.19 |
| CCCCC(CC)C(O)C1C=CC2C(=O)N(C)C(=O)C2N1Nc1ccccc1 (stereo unspecified) | 2.87 |
| O=C1N(CCS(=O)(=O)c2ccccc2)c2ccccc2[C@H]2OC(c3ccc(OCCCO)cc3)=N[C@@]12Cc1ccccc1 | 2.36 |

Reference: PubChem BioAssay
